# Results taken from the supplement of paper PMC7366291.
# Structures can show the parent of a compound that is named as a salt. ± gives the standard deviation or the standard deviation of the averaged measurements.
# Tests used:
# Details in all cases: 25 µM; exposure: 24-48 hpf
# [1] = tested on: Danio rerio Tg(wt1b:EGFP) embryo, pronephros; experiment: glomerular separation, fold change vs DMSO control; higher = glomeruli further apart (abnormal)
# Summary of the method: (§1)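 Dechorionated Tg(wt1b:EGFP) zebrafish embryos were treated with 25 μM compound in 0.5% DMSO, in HEPES-buffered E3 with 0.003% PTU, from 24 to 48 hpf at 28.5°C. On maximum projections of dorsal pronephros images, 16 hand-placed reference points in Fiji gave distances and angles, and values more than 2 SD from the feature mean were left out. Results are fold changes over the mean of same-day DMSO-treated embryos.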
# [2] = tested on: Danio rerio Tg(wt1b:EGFP) embryo, pronephros; experiment: glomerular width (mean of left and right), fold change vs DMSO control; higher = wider glomerulus
# Summary of the method: as §1
# [3] = tested on: Danio rerio Tg(wt1b:EGFP) embryo, pronephros; experiment: fraction of imaged embryos annotated as normal kidney; higher = less nephrotoxic; extreme values may be limits of the assay
# Summary of the method: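 Tricaine-anaesthetised Tg(wt1b:EGFP) zebrafish larvae were oriented dorsally in agarose-filled 96-well plates, and their pronephroi were recorded by widefield fluorescence at 470 nm in 10 z-slices. Before this, the dechorionated embryos had been exposed in 12-well plates to 25 μM compound in 0.5% DMSO and 5 mM HEPES-buffered E3 with 0.003% PTU, from 24 to 48 hpf at 28.5°C. Maximum projections were annotated manually for each embryo, and the read-out is the fraction per treatment classed as normal kidney.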
# [4] = tested on: Danio rerio Tg(wt1b:EGFP) embryo, pronephros; experiment: pronephric angle neck segment to proximal convoluted tubule (mean of left and right), fold change vs DMSO control; higher = larger pronephric angle
# Summary of the method: as §1
SMILES,glomerular separation [1],glomerular width [2],fraction of imaged embryos annotated as normal kidney [3],pronephric angle neck segment [4]
CC(=O)OCC(=O)[C@@]1(OC(C)=O)[C@@H](C)C[C@H]2[C@@H]3C[C@H](F)C4=CC(=O)C=C[C@]4(C)[C@@]3(F)[C@@H](O)C[C@@]21C [Diflorasone Diacetate],1.52 ± 0.52,1.32 ± 0.052,0.727,0.973 ± 0.059
Nc1ccc(S(=O)(=O)Nc2ncccn2)cc1 [Sulfadiazine],0.947 ± 0.41,1.03 ± 0.031,0.917,0.9587 ± 0.0092
Nc1nc2ccc(OC(F)(F)F)cc2s1 [Riluzole hydrochloride],0.834 ± 0.22,0.964 ± 0.02,0.833,1.036 ± 0.0021
CCS(=O)(=O)CCn1c([N+](=O)[O-])cnc1C [Tinidazole],0.882 ± 0.35,1.04 ± 0.036,0.833,1.02 ± 0.037
CCN1CCC[C@H]1CNC(=O)c1c(OC)ccc(Br)c1OC [Remoxipride Hydrochloride],0.777 ± 0.38,1.02 ± 0.08,0.917,0.976 ± 0.032
Cc1c(F)c(N2CCNC(C)C2)cc2c1c(=O)c(C(=O)O)cn2C1CC1 (stereo not given) [Grepafloxacin],0.897 ± 0.35,1.033 ± 0.0021,0.75,0.985 ± 0.013
Cc1[nH]c(=O)c(C#N)cc1-c1ccncc1 [Milrinone],1.13 ± 0.36,1.01 ± 0.047,0.917,0.9759 ± 0.0011
CNCCCC1c2ccccc2C=Cc2ccccc21 [Protriptyline hydrochloride],0.765 ± 0.31,1.07 ± 0.027,0.75,0.973 ± 0.027
CN[C@@H]1[C@@H](O[C@H]2O[C@H](CO)[C@@H](N)[C@H](O)[C@H]2O)OC2C[C@@H](N)[C@@H](O[C@H]3[C@H](O)[C@@H](O)[C@H](N)C[C@@H]3N)OC2[C@@H]1O (stereo not given in full) [Apramycin],1.1 ± 0.44,0.977 ± 0.021,0.75,0.9506 ± 0.0069
CN(C)CCCO[C@@H]1[C@H]2OC(C)(C)O[C@H]2O[C@@H]1[C@H](O)CO [Amiprilose hydrochloride],1.12 ± 0.66,1.08 ± 0.071,0.667,1 ± 0.02
CS(=O)(=O)OCCCCOS(C)(=O)=O [Busulfan],0.771 ± 0.21,0.97453 ± 0.00036,0.75,0.943 ± 0.034
COc1cc2ncnc(Nc3ccc(F)c(Cl)c3)c2cc1OCCCN1CCOCC1 [Gefitinib],1.29 ± 0.64,0.981 ± 0.034,1,1.02 ± 0.024
CN(C)CCOc1ccc(/C(=C(/CCCl)c2ccccc2)c2ccccc2)cc1 [Toremifene],0.881 ± 0.39,0.904 ± 0.08,0.917,1.04 ± 0.018
COc1cccc2c1C(=O)c1c(O)c3c(c(O)c1C2=O)C[C@@](O)(C(C)=O)C[C@@H]3O[C@H]1C[C@H](N)[C@H](O)[C@H](C)O1 [Daunorubicin hydrochloride],0.979 ± 0.36,1.03 ± 0.019,0.917,1.04 ± 0.025
Cc1ccc(C(=O)c2ccc(CC(=O)O)n2C)cc1 [Tolmetin sodium salt dihydrate],1.55 ± 0.69,1.006 ± 0.0038,0.333,1 ± 0.075
CN1CCN(C(c2ccccc2)c2ccc(Cl)cc2)CC1 (stereo not given) [Chlorcyclizine hydrochloride],1.13 ± 0.62,0.995 ± 0.017,0.917,0.966 ± 0.022
O=P(O)(O)C(O)(Cn1ccnc1)P(=O)(O)O [Zoledronic acid hydrate],1.2 ± 0.37,1.04 ± 0.015,1,0.989 ± 0.0085
NC(=O)OCC(O)COc1ccc(Cl)cc1 (stereo not given) [Chlorphensin carbamate],0.973 ± 0.47,0.982 ± 0.071,0.833,1.12 ± 0.099
O=c1[nH]c(=O)n([C@H]2C[C@H](O)[C@@H](CO)O2)cc1C(F)(F)F [Trifluridine],0.965 ± 0.28,0.9839 ± 0.0047,0.917,0.99 ± 0.013
CCN(CC)CCN[C@@H](C(=O)OCCC(C)C)c1ccccc1 [Camylofine chlorhydrate],0.973 ± 0.34,1.02 ± 0.018,0.75,0.977 ± 0.015
COc1nc(N)nc2c1ncn2[C@@H]1O[C@H](CO)[C@@H](O)[C@@H]1O [Nelarabine],0.929 ± 0.39,0.992 ± 0.058,0.727,0.984 ± 0.073
COc1ccc(C(Cl)=C(c2ccc(OC)cc2)c2ccc(OC)cc2)cc1 [Chlorotrianisene],0.709 ± 0.16,1.028 ± 0.007,1,0.953 ± 0.013
O=C(CCCCCCC(=O)Nc1ccccc1)NO [Vorinostat],1.25 ± 0.51,0.947 ± 0.056,0.667,1 ± 0.053
NC(=O)N/N=C/c1ccc([N+](=O)[O-])o1 [Nitrofural],0.881 ± 0.24,1.02 ± 0.047,1,0.982 ± 0.017
CC1(C)S[C@@H]2[C@H](NC(=O)[C@H](N)c3ccc(O)cc3)C(=O)N2[C@H]1C(=O)O [Amoxicillin],1.13 ± 0.42,0.961 ± 0.046,0.833,1.04 ± 0.074
NS(=O)(=O)c1cc2c(cc1Cl)NC(C(Cl)Cl)NS2(=O)=O (stereo not given) [Trichlormethiazide],0.873 ± 0.36,0.992 ± 0.012,0.75,0.899 ± 0.015
CC(C)(C)NC[C@@H](O)COc1cccc2c1CCCC2=O [(+) -Levobunolol hydrochloride],0.984 ± 0.46,0.935 ± 0.054,0.75,1.03 ± 0.015
CCn1cc(C(=O)O)c(=O)c2cnc(N3CCCC3)nc21 [Piromidic acid],0.725 ± 0.31,0.909 ± 0.021,0.9,1 ± 0.008

SMILES,glomerular separation [1],glomerular width [2],fraction of imaged embryos annotated as normal kidney [3],pronephric angle neck segment [4]
CS(=O)(=O)Nc1ccc([N+](=O)[O-])cc1Oc1ccccc1 [Nimesulide],3.39 ± 1.9,0.837 ± 0.056,0,1.38 ± 0.071
Clc1ccc(CSC(Cn2ccnc2)c2ccc(Cl)cc2Cl)cc1 (stereo not given) [Sulconazole nitrate],2.88 ± 1.5,0.798 ± 0.035,0.25,1.38 ± 0.15
CN1CCN(c2c(F)cc3c(=O)c(C(=O)O)cn4c3c2SCC4)CC1 [Rufloxacin],0.835 ± 0.21,0.9236 ± 0.0089,1,0.986 ± 0.027
CC(=O)NC[C@H]1CN(c2ccc(N3CCOCC3)c(F)c2)C(=O)O1 [Linezolid],0.987 ± 0.23,1.02 ± 0.019,0.917,0.936 ± 0.029
NCC[C@H](O)C(=O)N[C@@H]1C[C@H](N)[C@@H](O[C@H]2O[C@H](CN)[C@@H](O)[C@H](O)[C@H]2O)[C@H](O)[C@H]1O[C@H]1O[C@H](CO)[C@@H](O)[C@H](N)[C@H]1O [Amikacin hydrate],1.13 ± 0.48,1.02 ± 0.028,0.667,1.04 ± 0.02
O=C(NCC(O)CO)c1c(I)c(C(=O)NCC(O)CO)c(I)c(N(CCO)C(=O)CO)c1I (stereo not given) [Ioversol],0.777 ± 0.33,1.07 ± 0.063,0.833,0.9813 ± 0.0048
CN1C(C(=O)Nc2ccccn2)=C(O)c2sccc2S1(=O)=O [Tenoxicam],0.97 ± 0.16,0.985 ± 0.022,0.917,0.999 ± 0.028
CCCC(=O)Nc1ncnc2c1ncn2[C@@H]1O[C@@H]2COP(=O)(O)O[C@H]2[C@H]1OC(=O)CCC [Bucladesine sodium salt],0.912 ± 0.4,0.933 ± 0.04,0.917,0.9351 ± 0.0021
CCC(=O)O[C@]1(C(=O)SCF)[C@H](C)C[C@H]2[C@@H]3C[C@H](F)C4=CC(=O)C=C[C@]4(C)[C@@]3(F)[C@@H](O)C[C@@]21C [Fluticasone propionate],1.84 ± 0.75,1.27 ± 0.021,0.0833,1.04 ± 0.079
Cc1cnc(C(=O)O)c[n+]1[O-] [Acipimox],1.01 ± 0.23,1.015 ± 0.0095,1,0.94922 ± 0.00089
C[C@H]1c2cccc(O)c2C(=O)C2=C(O)[C@]3(O)C(=O)C(C(N)=O)=C(O)[C@@H](N(C)C)[C@@H]3[C@@H](O)[C@@H]21 [Doxycycline hydrochloride],1.09 ± 0.26,1.02 ± 0.055,0.833,1.034 ± 0.01
CC(=O)Nc1ccc(CC(=O)O)cc1 [Actarit],1.05 ± 0.28,1.116 ± 0.0018,0.667,0.998 ± 0.049
Cn1c(=O)c2c(ncn2CC(O)CO)n(C)c1=O (stereo not given) [Diprophylline],0.977 ± 0.2,0.966 ± 0.01,0.667,1.05 ± 0.051
CC[C@H](C)C(=O)O[C@H]1C[C@@H](C)C=C2C=C[C@H](C)[C@H](CC[C@@H]3C[C@@H](O)CC(=O)O3)[C@H]21 [Lovastatin],5.64 ± 2.1,0.622 ± 0.012,0,1.54 ± 0.057
CN1CCC[C@@H]1CCO[C@](C)(c1ccccc1)c1ccc(Cl)cc1 [Clemastine fumarate],0.925 ± 0.57,1.01 ± 0.058,0.818,0.9686 ± 0.0025
CN(C)CCOC(=O)C(c1ccccc1)C1(O)CCCC1 (stereo not given) [Cyclopentolate hydrochloride],0.745 ± 0.24,0.9284 ± 0.0066,0.75,1.02 ± 0.035
CN1C(C(=O)Nc2ccccn2)=C(O)c2ccccc2S1(=O)=O [Piroxicam],6.43 ± 2.4,0.525 ± 0.012,0,1.78 ± 0.095
CCCNC(=O)NS(=O)(=O)c1ccc(Cl)cc1 [Chlorpropamide],1.09 ± 0.39,1.06 ± 0.087,0.75,1.051 ± 0.0085
Cc1c(C)c2c(c(C)c1O)CCC(C)(C(=O)O)O2 (stereo not given) [Trolox],0.733 ± 0.23,0.963 ± 0.058,0.833,1 ± 0.014
CCCCCN(C)CCC(O)(P(=O)(O)O)P(=O)(O)O [Ibandronate sodium],0.837 ± 0.21,1.06 ± 0.025,0.833,0.981 ± 0.048
CC(=O)N(CC(O)CN(C(C)=O)c1c(I)c(C(=O)NCC(O)CO)c(I)c(C(=O)NCC(O)CO)c1I)c1c(I)c(C(=O)NCC(O)CO)c(I)c(C(=O)NCC(O)CO)c1I (stereo not given) [Iodixanol],0.874 ± 0.28,1.043 ± 0.0099,0.917,1 ± 0.048
C[C@@H]1C[C@H]2[C@@H]3C[C@H](F)C4=CC(=O)C=C[C@]4(C)[C@@]3(F)[C@@H](O)C[C@]2(C)[C@@]1(O)C(=O)CO [Flumethasone],0.902 ± 0.3,1.28 ± 0.012,0.417,0.977 ± 0.049
CSc1ccc2c(c1)C(N1CCN(C)CC1)Cc1ccccc1S2 (stereo not given) [Methiothepin maleate],1.06 ± 0.38,1.01 ± 0.045,0.833,0.976 ± 0.034
CN(C)CCCOc1nn(Cc2ccccc2)c2ccccc12 [Benzydamine hydrochloride],1.24 ± 0.21,1.03 ± 0.035,1,0.9939 ± 0.0028
CC(=O)N[C@@H](CS)C(=O)O [Acetylcysteine],0.784 ± 0.26,1.035 ± 0.0055,0.917,1.0017 ± 0.00093
CN1C2CCCC1CC(NC(=O)c1nn(C)c3ccccc13)C2 (stereo not given) [Granisetron],0.791 ± 0.23,0.98 ± 0.024,0.917,1.04 ± 0.015
CC(CN(C)C)C(C)(O)Cc1ccc(Cl)cc1 (stereo not given) [Clobutinol hydrochloride],1.4 ± 0.46,0.945 ± 0.026,0.75,0.979 ± 0.034
